Screens (PubChem BioAssay)
JMJD2A Tudor = JMJD2A Tudor domain (human) inhibition; Potency, µM (highest dose often 114 µM), for inactives: top-dose activity change, negative = inhibition, usual class: inhibitors; O75164; AlphaScreen JMJD2A-Tudor / H3K4me3 peptide binding; AID 504339; 390,000 compounds, 4.4% hits; note: % is set by controls: 0 for no effect and ±100 for the full control effect; nearly all actives have a fitted effect of over 50% in size
VDR inh = inhibitors of human vitamin D receptor; AID 504847; 400,000 compounds, 0.93% hits; Potency, µM, inactives show max response, negative = inhibition, most hits filed as inhibitors; P11473; VDR-SRC2-3 peptide fluorescence polarization, 2 h; note: % is set by controls: 0 for no effect and ±100 for the full control effect
Target sequence (P11473 whole entry, looked up): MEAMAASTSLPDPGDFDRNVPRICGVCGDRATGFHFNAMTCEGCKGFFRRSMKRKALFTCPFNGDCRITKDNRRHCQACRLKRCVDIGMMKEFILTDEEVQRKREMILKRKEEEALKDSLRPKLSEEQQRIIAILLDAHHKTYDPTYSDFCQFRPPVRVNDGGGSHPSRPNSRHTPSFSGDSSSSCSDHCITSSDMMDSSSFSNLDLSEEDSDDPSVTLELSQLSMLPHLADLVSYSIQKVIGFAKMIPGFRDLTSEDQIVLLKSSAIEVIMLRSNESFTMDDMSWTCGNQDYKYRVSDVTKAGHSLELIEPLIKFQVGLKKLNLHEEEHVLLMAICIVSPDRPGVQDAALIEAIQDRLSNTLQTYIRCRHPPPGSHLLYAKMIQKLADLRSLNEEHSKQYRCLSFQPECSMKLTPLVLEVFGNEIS
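After 23 nl compound addition and a short centrifugation, plates sat for 2 hours at ambient temperature; polarization of fluorescence then indicated loss of VDR binding to peptide SRC2-3.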
BAZ2B inh = blocks human BAZ2B | AlphaScreen BAZ2B-H3K14Ac peptide displacement | 360,000 compounds, 4.4% hits | Potency, µM (titrated, usually from 114 µM), inactives show top-dose activity change, negative = inhibition, most hits filed as inhibitors; note: % is set by controls: 0 for no effect and ±100 for the full control effect; nearly all actives have a fitted effect of over 60% in size
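BAZ2B (50 nM) with biotin-H3(5-23)K14Ac peptide (50 nM) in PBS pH 7.4, 0.01% Tween-20, preformed 30 min, then compound 30 min at room temperature; top concentration 110uM. AlphaScreen streptavidin donor/nickel chelate acceptor beads (10 ug/mL final), 20 min dark, signal read.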
HP1b chromo inh = HP1-beta chromodomain-methylated histone interaction inhibition. P83916. Potency, µM (highest dose often 114 µM), for the others: at the highest dose activity change, negative = inhibition, actives largely listed as inhibitors. AID 540317. 390,000 compounds, 0.56% hits. AlphaScreen HP1-beta / biotin-H3K9me3 peptide binding; note: nearly all actives have a fitted effect of over 70% in size
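AlphaScreen: HP1-beta (50 nM) preformed 30 min with biotin-H3(1-18)K9me3 peptide (50 nM) in PBS pH 7.4, 0.01% Tween-20. Compound added for 30 min at RT, then streptavidin donor/nickel chelate acceptor beads (10 ug/mL) for 30 min.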
PLK1 PBD block = PLK1 (human) polo-box domain binding inhibition | P53350 | Plk1 PBD binding of FITC phosphopeptide, fluorescence polarization | Potency, µM, for the others: max response, negative = inhibition, actives largely listed as inhibitors | 360,000 compounds, 2.8% hits | AID 720504; note: series mostly up to about 57 µM; % is set by controls: 0 for no effect and ±100 for the full control effect; nearly all actives have a fitted effect of over 65% in size
L3MBTL1 inh = L3MBTL1 (human) inhibition | AlphaScreen L3MBTL1–H3K9me1 peptide binding | Potency, µM (top dose mostly 57.1 µM), without a hit: at the highest dose activity, negative = inhibition, actives largely listed as inhibitors | 230,000 compounds, 0.66% hits | AID 485360; note: % is set by controls: 0 for no effect and ±100 for the full control effect; nearly all actives have a fitted effect of over 60% in size
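Displacement of a biotinylated histone H3(1-15) peptide monomethylated at Lys9 (75 nM) from L3MBTL1 (50 nM) was measured by AlphaScreen after a 30 min room-temperature compound incubation; cefsulodin titration served as intraplate control.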
An asterisk follows results filed as active; [ ] = another dose, or the depositor's remark. Rows were chosen to be rich in hits. Some 6.9% of all compounds tested hit in one or more screens of this group. Calls come from the whole dose curve; as a rule, active = well fitted curve in the direction sought with a large enough effect; inconclusive = small, poorly fitted or top-dose-only effect, or another doubt; inactive = no such curve, though single readings can be large; an effect the other way counts as inactive or inconclusive. Potency is the fitted concentration of half-maximal effect.

Screening O=C1C(O)=CC(=C(c2ccccc2)c2ccccc2)c2ccccc21 returned JMJD2A Tudor 14µM*, VDR inh -21%, HP1b chromo inh 13µM* and PLK1 PBD block -8%.
`CCOc1ccc(CN2CCN(S(=O)(=O)c3ccc(NC(C)=O)cc3)CC2)cc1` gave JMJD2A Tudor 7.9µM*, VDR inh -19%, BAZ2B inh 25µM*, HP1b chromo inh 35µM*, PLK1 PBD block 1% and L3MBTL1 inh -6%.
CCCCNC(=O)CC(NS(=O)(=O)c1ccc(C)cc1)c1ccco1 (centres undefined) was read as JMJD2A Tudor -14%, VDR inh -12%, BAZ2B inh -3%, HP1b chromo inh 46%, PLK1 PBD block -6% and L3MBTL1 inh -3%.
Screening Cc1ccsc1/C=N/n1c(-c2ccccc2)n[nH]c1=S returned JMJD2A Tudor 28µM*, VDR inh -13%, BAZ2B inh 3%, HP1b chromo inh 11%, PLK1 PBD block -10% and L3MBTL1 inh -6%.
Screening O=C(O)CCc1ccc(-c2ccccc2)n1Cc1ccco1 returned JMJD2A Tudor inconclusive, VDR inh -11%, BAZ2B inh 50µM*, HP1b chromo inh 3% and PLK1 PBD block -22%.
COc1ccc(CN(CC(=O)NC2CCCC2)C(=O)c2ccc(-c3ccccc3)[nH]2)cc1 was read as JMJD2A Tudor inconclusive, VDR inh -5%, BAZ2B inh 28µM*, HP1b chromo inh -19%, PLK1 PBD block -1% and L3MBTL1 inh inconclusive.
`CCOC(=O)c1[nH]c(C)c(CCC(=O)N2CCN(c3ccc(Cl)cc3)CC2)c1C` gave JMJD2A Tudor inconclusive, VDR inh -5%, BAZ2B inh inconclusive and HP1b chromo inh 9%[57 µM].
For O=C(NCCO)c1cc2cc(Cl)cc(Cl)c2oc1=O the results were JMJD2A Tudor -24%, VDR inh inconclusive, BAZ2B inh -25%, HP1b chromo inh inconclusive and PLK1 PBD block 13µM*.
For CCOc1ccc(C(=O)OCC(=O)Nc2ccc3c(c2)OCCO3)cc1OC the results were JMJD2A Tudor 4%, VDR inh 7%, BAZ2B inh 0%, HP1b chromo inh 57%, PLK1 PBD block 0% and L3MBTL1 inh 0%.
`Cc1nn(C)c(C)c1S(=O)(=O)NC1CCCC1` gave JMJD2A Tudor 0%, VDR inh 5%, BAZ2B inh 6%, HP1b chromo inh 8%, PLK1 PBD block -9% and L3MBTL1 inh 3%.
Screening CCc1ccc(Cn2nnc(C(=O)Nc3ccc(C)cc3)c2N)cc1 returned JMJD2A Tudor -5%, VDR inh -9%, BAZ2B inh -16% and HP1b chromo inh 46%.
Screening O=C(NCCOc1ccccc1)C1C(=O)Nc2ccccc2C(=O)N1C1CCCCC1 (centres undefined) returned PLK1 PBD block -3%.
Cn1cc(-c2nc3cnc(Oc4ccccc4)nc3n(CCC#N)c2=O)c2ccccc21 was read as VDR inh -3%.
Screening O=C1C(=C(I)I)c2ccccc2-c2ccccc21 returned JMJD2A Tudor 25µM*, VDR inh 35µM*, HP1b chromo inh 56µM* and PLK1 PBD block 4.7µM*.
Screening O=C1C=CC(=O)c2c(O)c(N3CCN(CCOCCO)CC3)c(Br)c(O)c21 returned JMJD2A Tudor 56µM*, VDR inh inconclusive, HP1b chromo inh 8.9µM* and PLK1 PBD block inconclusive.
For CCc1ccc(-n2c(C)cc(/C=N/NC(=O)c3ccncc3)c2C)cc1 the results were JMJD2A Tudor inconclusive, VDR inh 26%, BAZ2B inh 40µM*, HP1b chromo inh -3%, PLK1 PBD block -1% and L3MBTL1 inh -27%.
`O=C(NC1CCN(Cc2ccccc2)CC1)C12CC3CC(CC(C3)C1)C2` gave JMJD2A Tudor -20%, VDR inh -15%, BAZ2B inh -5%, HP1b chromo inh 12%, PLK1 PBD block -2% and L3MBTL1 inh 0%.
For CN1C(=O)C(=C2CCCCCC2)SC1=S the results were JMJD2A Tudor 1%, VDR inh -6%, BAZ2B inh 2%, HP1b chromo inh 75%, PLK1 PBD block -26% and L3MBTL1 inh -2%.
